ATXN2 expr inh: Primary qHTS for Inhibitors of ATXN expression; HEK-293 ATXN2-luciferase reporter, luminescence, 24 h; Potency, µM (highest dose often 57 µM), without a hit: at the top dose activity change, negative = inhibition, hits mostly inhibitors; 360,000 tested, 0.72% active; AID 1745845, 2022; note: % is set by controls: 0 for no effect and ±100 for the full control effect; nearly all actives have a fitted effect of over 55% in size
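ATXN2-luciferase reporter cells (luciferase flanked by upstream and downstream ATXN2 gene portions) were treated 24 h at 37 °C with compounds at up to 57 uM. SteadyGlo luminescence gave expression; GF-AFC fluorescence gave viability.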
Nrf2 inh: Nrf2 qHTS screen for inhibitors; A549 ARE-Fluc reporter, luciferase luminescence, 18-24 h; Potency, µM (top dose mostly 46 µM), inactives show at the top dose activity change, negative = inhibition, actives largely listed as inhibitors; 360,000 tested, 2.1% active; AID 504444, 2011; note: % is set by controls: 0 for no effect and ±100 for the full control effect; nearly all actives have a fitted effect of over 60% in size
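Nrf2 function is reported as luminescence of an ARE-controlled luciferase in A549 cells. Compounds were tested at several concentrations, and a CellTiter-Fluor read on the same wells flagged cytotoxicity.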
ATXN viability: Viability Counterscreen for Primary qHTS for Inhibitors of ATXN expression; S2 cells (HEK-293 line with an ATXN2-luciferase reporter) viability, CellTiter-Fluor protease fluorescence, 24 h; 400,000 tested, 0.49% active; Potency, µM (highest dose often 56.7 µM), actives largely listed as cytotoxic; note: nearly all actives have a fitted effect of over 40% in size
Nrf2 ARE act: qHTS of Nrf2 Activators. AREc32 ARE-luciferase reporter (MCF7-derived line), luminescence, 24 h. Potency, µM (titrated, usually from 46.1 µM), without a hit: at the highest dose activation, hits mostly activators. 410,000 tested, 0.31% active. AID 624171, 2012; note: % of control where 0% means no effect; nearly all actives have a fitted effect of over 65% in size
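Nrf2 activation is followed as ARE-luciferase induction in the AREc32 line after one day of compound treatment; luminescence is read with Steady-Glo.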
A549 viability: Nrf2 qHTS screen for inhibitors: counterscreen for cytotoxicity; Potency, µM (series often up to 46 µM), for the others: top-dose activity change, negative = cytotoxicity, usual class: inhibitors; A549 ARE-Fluc cells, CellTiter-Fluor viability, 18-24 h; 390,000 tested, 0.16% active; AID 504648, 2011; note: % is set by controls: 0 for no effect and ±100 for the full control effect
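Cytotoxicity counterscreen: CellTiter-Fluor fluorescence was measured in A549 ARE_Fluc cells after 18-24 h of compound exposure in a concentration series. The subsequent BugLite luminescent read reports ARE-luciferase activity.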
* = called active by the depositor; i = inactive; ? = inconclusive; . = not tested or not shown; [ ] = remark or other dose. Hits are enriched below; roughly 2.9% of the tested compounds scored in any of these assays. Calls come from the whole dose curve; as a rule, active = well fitted curve in the direction sought with a large enough effect; inconclusive = small, poorly fitted or top-dose-only effect, or another doubt; inactive = no such curve, though single readings can be large; an effect the other way counts as inactive or inconclusive. Potency is the fitted concentration of half-maximal effect.

SMILES	ATXN2 expr inh	Nrf2 inh	ATXN viability	Nrf2 ARE act	A549 viability
COc1ccc(O)c(/C=N/NC(=O)c2ccc(N3CCCC3=O)cc2)c1	25µM*	-4%	i	0%	-18%
c1ccc(CNCCCn2cnc3c(OCc4ccccc4)ncnc32)cc1	-6%	-6%	i	6%	18%
Cc1cc(C(=O)CN2C(=O)C(=O)N(C3CCCC3)C2=O)c(C)n1CCc1ccccc1	-12%	18µM*	?	-1%	-5%
COC1CCC(C(=O)c2ccc3nc4c(cc3c2)CCCO4)CC1 (stereo not drawn)	31µM*	.	.	.	.
Cc1cc(C)c(NC(=O)CSc2ccc(-c3ccccn3)nn2)c(C)c1	-14%	-16%	?	0%	-6%
CCN(C(=O)c1cc2c(s1)-c1c(C)cccc1OC2)c1cc(C)ccc1C	-15%	?	i	6%	0%
CC(NC(=S)NC1CCCCC1)c1ccc(C(C)(C)C)cc1 (stereo not drawn)	?	?	i	5%	1%
CCC(C)(C)c1ccc(Oc2ccc(N)cc2)cc1	6.7µM*	5.8µM*	i	-2%	-20%
Cc1ccc(C)c(S(=O)(=O)N2CCN(CC(=O)Nc3ccc4c(c3)CCC4)CC2)c1	-25%	-9%	i	0%	-1%
Cc1cccc(Cn2c(SCc3ccc(C(=O)NC4CCCC4)cc3)nc3ccncc32)c1	2%	21µM*	i	1%	-6%
O=C1OCCC1S(=O)(=O)c1ccc2ccccc2c1 (stereo not drawn)	-3%	15%	i	1%	-4%
Cc1ccc(Cn2c(CN(C)Cc3ccccc3)nc3c2c(=O)n(C)c(=O)n3C)cc1	-8%	-12%	i	3%	.
CC(C)Oc1ccccc1/C=N/Nc1ccccc1[N+](=O)[O-]	3%	15%	i	10µM*	-2%
Cc1ccccc1OCc1nnc(SCC(=O)O)n1Cc1ccccc1	5%	2%	i	0%	-3%
Cc1c([N+](=O)[O-])cnc(Sc2ccccc2)c1[N+](=O)[O-]	.	1%	14µM*	?	4%
O=c1[nH]c(C2CCN(S(=O)(=O)c3ccccc3)CC2)nc2c1nnn2Cc1cccc(Cl)c1	1%	-1%	i	3%	12%
Cc1cc(NS(=O)(=O)c2ccc(NC(=O)CCCOc3cccc(C)c3C)cc2)no1	4%	-19%	i	0%	0%
Cc1nc(SCC(=O)NCC2COc3ccccc3O2)c2c(C)c(C)sc2n1 (stereo not drawn)	?	21µM*	i	0%	1%
O=C(Nc1ccccc1)c1ccc(S(=O)(=O)NCc2ccco2)cc1	2%	.	i	3%	-8%
CCc1noc(C)c1C(=O)Oc1ccc(N(C)S(=O)(=O)c2ccccc2)cc1	-11%	16µM*	i	3%	-9%
Cc1ccc2nc(NC(=O)c3cc(-c4ccco4)nc4ccccc34)sc2c1	-20%	23µM*	i	0%	-11%
COc1ccc(NC(=O)Cn2c3ccc(OC)cc3c3nc4n(c(=O)c32)CCS4)cc1	.	23µM*	i	0%	0%
Cc1ccc(N(CC(O)Cn2c3ccccc3c3ccccc32)S(=O)(=O)c2ccc(F)cc2)cc1 (stereo not drawn)	.	?	.	0%	?
Cc1ccccc1N1Cc2ccccc2C1=O	-10%	.	i	0%	.
Cc1ccc(NS(=O)(=O)c2cc(NC(=O)c3ccc4c(c3)NC(=O)CS4)ccc2C)c(C)c1	?	18µM*	?	3%	?
SMILES	ATXN2 expr inh	Nrf2 inh	ATXN viability	Nrf2 ARE act	A549 viability
COc1ccc(NS(=O)(=O)c2ccc(NC(=O)c3ccc(CN4CCOCC4)cc3)cc2)cc1	?	?	i	5%	-2%
O=C(N/N=C\c1c(O)ccc2ccccc12)c1ccc(S(=O)(=O)N2CCCCC2)cc1	0.53µM*	?	.	0%	-4%
CCOCc1cc(CN2CCN(c3ccccc3OC)CC2)c(O)c2ncccc12	.	?	.	0%	1%
CCc1cccc(NC(=O)CCc2nc3cccnc3n2-c2ccccc2)c1	-18%	-30%	i	-2%	-7%
Cc1ccc(C(=O)N2N=C(CC(C)C)CC2(O)C(F)(F)F)o1 (stereo not drawn)	11%	-4%	?	3%	-3%
Cc1csc(NC(=O)CCc2c(C)nc3cc(-c4ccc(Cl)cc4)nn3c2C)n1	?	1.5µM*	i	-2%	0%
Cc1sc2ncnc(SCC(=O)c3cccs3)c2c1C	2%	?	i	14µM*	-15%
O=C(Nc1cc(S(=O)(=O)N2CCOCC2)ccc1O)c1ccc(NS(=O)(=O)c2ccc(Cl)s2)cc1	6%	2%	i	0%	-1%
COc1cc(C(=O)NCCN=C2NS(=O)(=O)c3ccccc32)cc(OC)c1OC	1%	4%	i	0%	1%
COC(=O)/C(C#N)=C/c1c(N2CCN(c3ccccc3)CC2)nc2ccccn2c1=O	18%	26%	i	10%	-10%
CN(C)C(=O)CSc1nc2ccc(N3C(=O)c4ccccc4C3=O)cc2s1	.	4%	?	3%	-8%
COc1ccc(OC)c(NS(=O)(=O)c2ccc(NC(=O)C3COc4ccccc4O3)cc2)c1 (stereo not drawn)	-32%	16µM*	i	0%	-20%
COc1ccccc1NC(=O)C(C)OC(=O)CSCC(=O)Nc1ccc(C)cc1C (stereo not drawn)	.	3%	?	0%	13%
COc1ccc(N/C=C2\C(=O)c3c(sc(C)c3C)N(C)S2(=O)=O)cc1	2%	4%	.	0%	1%
CCN(CC(=O)Nc1c(F)cccc1F)C(=O)c1ccc(N2CCCCC2)c([N+](=O)[O-])c1	-15%	16µM*	i	0%	-12%
Cc1ccc(NC(=O)c2ccc(F)c(S(=O)(=O)N3CCOCC3)c2)cc1F	-15%	13µM*	i	2%	-23%
Cc1nc(-c2ccc(S(=O)(=O)N3CCN(Cc4ccccc4)CC3)s2)cs1	.	16µM*	i	0%	3%
Cc1ccc(-n2ncc(Br)c(Br)c2=O)cc1	?	11%	21µM*	?	-4%
CN(Cc1ccc(OC(F)F)cc1)C(=O)C1CCN(S(=O)(=O)c2ccc3c(c2)OCCO3)CC1	.	23µM*	.	4%	-2%
Cc1cc(C)cc(NC(=O)CSc2nc(=O)n(Cc3ccccn3)c3c2CCC3)c1	6%	.	i	1%	-1%
CCCCCn1c(CN(C)Cc2ccccc2)nc2c1c(=O)n(C)c(=O)n2C	-21%	18µM*	i	0%	-20%
COc1ccc(CN2CCN(c3ccc(F)cc3)CC2)c(OC)c1OC	-22%	-29%	i	0%	-3%

Screening data as filed in PubChem BioAssay.
